GLP1R ag – activates the human GLP-1 receptor | HEK293 GLP-1R CRE-luciferase, luminescence, 4-6 h; cells express a hypersensitive GLP-1R form | AID 624172 | 380,000 compounds, 0.007% hits | Potency, µM (titrated, usually from 45.6 µM), for inactives: at the top dose activation, usual class: activators | P43220; also: % of control where 0% means no effect
VP16 counter – inhibits Gal4-VP16 luciferase reporter, ROR gamma counter-screen | Drosophila S2 Gal4-VP16 UAS-luciferase, luminescence, 20 h | Potency, µM (top dose mostly 53.6 µM), for inactives: at the highest dose activity, negative = inhibition, usual class: inhibitors | 310,000 compounds, 3.5% hits;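 also: Gal4-VP16 expression switched on by copper sulfate through the metallothionein promoter; % is scaled to controls: 0 for no effect and ±100 for the full control effect; nearly all actives have a fitted effect of over 50% in size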
GLP1R inv ag – acts as inverse agonist at human GLP-1 receptor; P43220; Potency, µM (titrated, usually from 38.3 µM), for the others: at the highest dose activity change, negative = inhibition, usual class: inhibitors; AID 624417; 410,000 compounds, 1.6% hits; HEK293 GLP-1R CRE-luciferase, luminescence, 24 h; GLP-1R form is constitutively active; also: % is scaled to controls: 0 for no effect and ±100 for the full control effect; nearly all actives have a fitted effect of over 55% in size
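Seeding at 200 cells/uL, 12 h culture, 24 hr compound treatment, then luciferase reagent and a luminescence read; cells are HEK293 stably expressing a constitutively active GLP-1R plus cAMP-responsive luciferase.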
RORg inh – inhibitors of mouse ROR gamma transcriptional activity | AID 2551 | Potency, µM (doses to about 53.6 µM), for inactives: at the highest dose activity change, negative = inhibition, usual class: inhibitors | 310,000 compounds, 5.4% hits | Drosophila S2 Gal4-RORgamma UAS-luciferase reporter, 20 h | P51450; also: % is scaled to controls: 0 for no effect and ±100 for the full control effect; nearly all actives have a fitted effect of over 60% in size
Target sequence (P51450 whole entry, looked up, the tested form may be a part): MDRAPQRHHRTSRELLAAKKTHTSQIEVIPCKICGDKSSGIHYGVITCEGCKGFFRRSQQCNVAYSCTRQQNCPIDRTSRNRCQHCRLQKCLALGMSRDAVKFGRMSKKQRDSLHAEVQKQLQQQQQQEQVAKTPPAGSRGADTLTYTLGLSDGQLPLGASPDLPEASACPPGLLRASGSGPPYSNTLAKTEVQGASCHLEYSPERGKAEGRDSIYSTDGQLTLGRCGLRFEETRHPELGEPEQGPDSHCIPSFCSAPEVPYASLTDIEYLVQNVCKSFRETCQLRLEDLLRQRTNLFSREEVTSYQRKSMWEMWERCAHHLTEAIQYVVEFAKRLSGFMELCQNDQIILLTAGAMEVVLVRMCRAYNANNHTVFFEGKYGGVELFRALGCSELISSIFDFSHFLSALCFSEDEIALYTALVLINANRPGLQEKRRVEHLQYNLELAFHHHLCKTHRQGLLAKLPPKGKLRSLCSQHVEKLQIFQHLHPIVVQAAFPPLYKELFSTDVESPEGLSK
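Drosophila Schneider cells stably carrying a metallothionein-driven Gal4 DBD–ROR gamma fusion and a UAS-Photinus luciferase reporter were exposed to compound for 1 hr, then induced with copper sulfate (700 uM final) for 20 hr at ambient temperature before luminescence reading.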
GLP1R cytotox – cytotoxicity counter-screen for GLP-1 receptor inverse agonists. HEK293 cAMP-luciferase reporter cells, luminescence, 24 h. Potency, µM (titrated, usually from 38.3 µM), inactives show at the top dose activity change, negative = inhibition, hits mostly inhibitors. 410,000 compounds, 0.13% hits;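 also: loss of luciferase light is scored as toxicity; % is scaled to controls: 0 for no effect and ±100 for the full control effect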
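Quantitative HTS format, 1536 wells, 200 cells/uL seeded. Compounds: 23 nL, 24 h, 37 °C. Detection: luciferase reagent, luminescence at 12 min RT; decreased signal taken as cytotoxic.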
The depositor's hits bear a star; ? = inconclusive; · = no result shown; ! = not confirmed by another sample; [ ] = another dose, or the depositor's remark. In the library only some 5.9% were active in any assay of this set; here they are far more common. Calls follow the shape of the dose curve; as a rule, active = well fitted curve in the direction sought with a large enough effect; inconclusive = small, poorly fitted or top-dose-only effect, or another doubt; inactive = no such curve, though single readings can be large; an effect the other way counts as inactive or inconclusive. Potency is read from the fitted curve at half-maximal effect.

SMILES | GLP1R ag | VP16 counter | GLP1R inv ag | RORg inh | GLP1R cytotox
Cc1nn(-c2ccccc2)c(N2CCCC2)c1/C=N/NC(=S)Nc1ccccc1C(F)(F)F | -3% | 1µM* | ? | 1.4µM* | 0%[1.53 µM]
Cc1ccc(NC(=S)NCc2ccc(Cl)cc2)c(C)c1 | -4% | 4.5µM* | ? | 4.5µM* | ?
N#CCCS(=O)(=O)c1nnnn1-c1ccccc1 | · | 4.5µM* | · | 2.8µM* | ·
COCCNc1nc(-c2cccc(OC)c2)nc2ccccc12 | · | 3% | · | 1% | ·
O=C(Nc1nccs1)c1ccc(Br)cc1 | -5% | ? | 19% | 8.9µM* | 2%
C/C(CC(=O)Nc1cc(C)ccn1)=N\NC(=O)c1ccc(C(C)(C)C)cc1 | 8% | -16% | -3% | 11µM* | 2%
S=c1[nH]nc(Cc2cccs2)n1-c1ccccc1Cl | 0% | ? | -10% | 6.3µM* | -2%
Cc1ccc(C)c(N(C)C(=O)c2cn(C)c(=O)c3ccccc23)c1 | · | · | 6.3µM* | · | 28%
CCOC(=O)CN=C1CC(C)(C)CC2=C1Sc1ncnc(N(C)C)c1N2 | 8% | ? | 0% | 11µM* | 7%
C#C[C@]1(O)CC[C@H]2[C@H]3[C@H](CC[C@@]21C)C1=C(CC(=O)CC1)C[C@@H]3C | -5% | -3% | · | -4% | ·
COC(=O)c1sc2nc(C)cc(C)c2c1N | 7% | -1% | 85% | -20% | 30%
COc1ccc(Oc2c(C(F)(F)F)oc3c(CN4CCCC(C)C4)c(O)ccc3c2=O)cc1 (stereo unspecified) | · | · | -17% | · | 1%
CO[C@@H](C(C)C)[C@@H](C)[C@@H]1OC(=O)C[C@@H]1O | · | 8%[10 µM] | · | 31%[10 µM] | ·
O=C(N/N=C/c1cn(-c2ccccc2)nc1-c1ccc(F)cc1)c1ccc(Br)o1 | -7% | 2.5µM* | 0% | 1.8µM* | -13%
Cc1nc2ccccc2c(=O)n1/N=C/c1cc(Br)ccc1O | 9% | ? | ? | 13µM* | 5%
Cc1cccc(N2CCN(C(=O)c3cn(C)c4ccc(S(=O)(=O)N(C)C)cc4c3=O)CC2C)c1 (stereo unspecified) | -2% | · | 6% | · | 2%
COC(=O)c1ccc(C(/C=C/[C@@H](C)C(=O)NCCc2c[nH]c3ccccc23)NC(=O)OCc2ccccc2)cc1 (stereo partly specified) | · | -7% | · | ? | ·
Clc1ccccc1C(c1ccccc1)(c1ccccc1)n1ccnc1 | 4% | ? | 10µM* | 6.3µM*! | -5%
Cc1[nH]n(-c2ccccc2)c(=O)c1C(=O)c1ccccc1 | -3% | 20% | -10% | ? | -2%
COc1ccc(NC(C)C(=O)Nc2ccc(C(C)(C)C)cc2)cc1Cl (stereo unspecified) | 10% | ? | 4.5µM* | ? | -21%
N/C(COc1cccc(C(F)(F)F)c1)=N\NC(=O)c1cccnc1Oc1ccccc1 | -1% | 1.3µM* | ? | 0.5µM* | 1%
CCCCOc1ccc(Cc2n[nH]c(=S)n2N)cc1 | 2% | -9% | 4% | -2%[10 µM] | 1%
COc1ccccc1N(/N=C1\Sc2ccccc2C1=O)C(C)=O | -1% | ? | ? | 8.9µM* | ?
CCN1C(=O)[C@H]2[C@H]3[C@H](O)[C@H](O)C/C(=N/OC/C=C(\C)CCC=C(C)C)[C@@H]3CC[C@@H]2C1=O | · | -10%[10 µM] | · | 1%[10 µM] | ·
Cc1ccnc(NC(=O)Nc2ccc(Br)cc2Cl)c1 | 12% | -16% | 12% | -1% | -3%
SMILES | GLP1R ag | VP16 counter | GLP1R inv ag | RORg inh | GLP1R cytotox
O=C(CNC(=O)c1ccccc1)N/N=C/c1cc(Br)ccc1O | -2% | 7.1µM* | ? | 2.5µM* | 14%[1.53 µM]
COC(=O)CNC(=O)Cc1c(C)n(C(=O)c2ccc(Cl)cc2)c2ccc(OC)cc12 | 8% | -2% | ? | 15% | -7%
CCOC(=O)c1nc2ccc(C)cc2c2c1C1CC(c3c(Cl)cccc31)N2C(=O)OCc1ccccc1 (stereo unspecified) | 12% | · | 5µM* | · | 3%
O=C(c1ccc(Cl)cc1)C(CN1CCCC1)c1ccccc1 (stereo unspecified) | -1% | 5.6µM* | ? | 11µM* | -4%
C=CCNC(=S)Nc1ccc(Cl)cc1 | 1% | ? | 13% | 16µM* | 12%
C=CCOc1c(CNc2cccc(C(=O)O)c2)cccc1OC | -29% | ? | 15% | 10µM* | -16%
O=C1C=C(Nc2cccc3cccnc23)c2ccccc2C1=O | -2% | 10µM* | -27% | 10µM* | -27%
O=C(Cc1ccccc1)N[C@H](c1ccccc1)P(=O)(O)CO | -1% | -4% | 1% | 2.8µM* | 3%
N#CCC(=O)N1CC2(CC(c3cccc(NC(=O)COc4ccc(Cl)cc4)c3)=NO2)C[C@@H]1C(N)=O (stereo partly specified) | -3% | -6% | 7% | 12% | 11%
CC(=O)c1ccc(OCc2ccc(C(=O)c3ccccc3)cc2)cc1 | 7% | ? | ? | ? | -2%
CCOC(=O)c1sc(NC(=O)/C=C/c2ccc(F)cc2)nc1C | 10% | -2% | -5% | 12% | 0%
C/C(CC(=O)NC(C)(C)C)=N\NC(=O)c1ccccc1N | 0% | -2% | 19% | ? | 3%
COc1ccc(Br)cc1CNC(=O)Cn1c(=O)c2cccn2c2ccc(F)cc21 | · | · | 10% | · | 12%
O=C(COc1ccc(Cl)cc1Br)NC(=O)NC1CCCC1 | 2% | · | 10µM* | · | -3%
OC1CCN(C(=S)Nc2ccc(Nc3ccccc3)cc2)CC1 | 1% | 0%[10 µM] | ? | -30% | -7%
Cc1nnc(NC(=O)c2ccc3c(c2)OCO3)s1 | -1% | -16% | 4% | -43% | 11%
CC(C)(C)CC(C)(C)NCC(O)COc1ccc2c(c1)CCC2 (stereo unspecified) | -4% | · | 10µM* | · | ?
O=C(Nc1ccccn1)c1onc2c1CCCC2 | -32% | 8.9µM* | 2.5µM* | 6.3µM* | 20%
Cc1ccc(S(=O)(=O)CCC(=O)c2ccc(O)cc2O)cc1 | -17% | ? | -48% | 14µM* | ?
Cc1ccc(C(=O)c2oc3ccccc3c2NC(=O)C(C)Oc2ccccc2Cl)cc1 (stereo unspecified) | · | · | 6% | · | -1%
Cn1nc(CC(=O)Nc2ccc(N3CCN(C(=O)OC(C)(C)C)CC3)cc2)c2ccccc2c1=O | 0% | 2.5µM* | 8% | ? | -3%
CSCCC(NC(=O)c1ccccc1)C(=O)N1CC(C)OC(C)C1 (stereo unspecified) | 0% | · | 6% | · | 1%
COc1ccc(-c2noc(CSc3nnc(-c4ccncc4)n3-c3ccc(OC)cc3)n2)cc1 | · | · | -9% | · | 0%
Cc1ccccc1OCCCc1c(C)n[nH]c1C | 9% | 4% | 1% | 7.1µM* | -15%

High-throughput results from PubChem BioAssay.
